The source of these data is PubChem BioAssay AID624352 (Sanford-Burnham Center for Chemical Genomics, 2012).

Usually inhibition stands for the change of the read-out against control, counted positive when it falls.

Out of some 360,000 compounds screened, about 2,600 (0.72%) were called active. Shown is part of a subset that was picked to be rich in actives. A number with no mark means an inactive call.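 How the source made its calls: active means inhibition of the luminescence signal of 40% or more relative to plate controls, in a single-dose primary screen at 18.75 µM; inactive means the rest.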

The experiment can be described thus: blockers of HIF-2a driven luciferase – luminescence, 786-0 RCC cells, primary screen (AID 624352). The conditions noted are these: 786-0 RCC cells HIF-2a reporter, overnight, at 18.8 µM, active compounds read high.
On to `COCCNC(=O)c1ccccc1-c1nc(-c2ccccc2Cl)no1`, for which the inhibition was -82.5%.
The value for `COc1ccccc1CN(C)c1nnnn1-c1ccccc1` was 15.6%; that for `CCCCSc1[nH]c(=O)c(C(=O)OCC)cc1C#N` was 5.92%.
For `O=C(C[n+]1ccc2c(c1)nnn2-c1ccccc1)c1ccc(Cl)cc1` the value was -14.6%; for `COc1cccc(-c2coc3cc4oc(=O)c(CC(=O)O)c(C)c4cc23)c1`, -58%; for `Cc1[nH]c2ccccc2c1C(=O)c1cc([C@H](NC(=O)OC(C)(C)C)C(C)C)sc1N`, 2.29%.
For `Cc1c(CCC(=O)O)c(=O)oc2c(C)c(OCc3ccccc3Cl)ccc12` the value was 44.6% (active); for `C=CCC[C@@H](Cc1ccc(F)cc1)C(=O)O[C@H](CNC(=O)[C@H](CC=C)CC(=O)N(CCO)Cc1ccccc1)c1ccccc1`, 12.7%.
As to `O=C(NNC(=S)NCCCN1CCOCC1)c1ccncc1`, the inhibition was 9.32%.
The value for `CC(C)C(=O)NC(NC(=S)NC1CCS(=O)(=O)C1)C(Cl)(Cl)Cl` (configuration not stated) was -1.77%; that for `COc1cc2c(cc1OC)CC1(CCCCC1)N=C2` was 10.1%.
The value for `COc1ccc(CN2CCn3ncc(C(=O)Nc4ccc(Cl)cc4Cl)c3C2=O)cc1` was 13.3%; that for `COc1ccc(N2CCN(C(=O)COC(=O)c3cccc(S(=O)(=O)Nc4ccccc4OC)c3)CC2)cc1` was 12.6%.
In the case of `CCn1cc(CNC(=O)c2cc([N+](=O)[O-])c(C)c([N+](=O)[O-])c2)cn1`, the inhibition is 8.39%.
`Cc1ccc(SCCC(=O)NC(C(C)C)C(C)C)cc1`: the inhibition is 23.2%.
For `COc1ccc(NC(=O)COC(=O)CNC(=O)C2CCCCC2)cc1` the value was 12.4%.
For `COc1ccc(-c2cnc3c(c2)C(=O)N([C@H](C)CO)C[C@@H](C)[C@H](CN(C)Cc2ccccc2)O3)cc1` the value was -3.08%; for `Cc1ccc(OCC(=O)c2cc(C)n(Cc3ccco3)c2C)c([N+](=O)[O-])n1`, 48.1% (active); for `O=C(CN1CCN(Cc2ccccc2)CC1)Nc1ccc(F)c(F)c1`, -1.13%.
Turning to `N#C/C(=C/c1cccc([N+](=O)[O-])c1)c1nnc2n1CCCCC2`, the inhibition is 40.7% (active).
Regarding `O=S(=O)([N-]c1nc2ccccc2nc1-[n+]1ccc(Cc2ccccc2)cc1)c1ccc(Br)s1`, the inhibition is 52.2% (active).
The value for `Fc1ccc2c(c1)C(c1cccnc1)=NNC(c1cccs1)=N2` was 0.189%; that for `CCN(CC)S(=O)(=O)c1cccc(-c2n[nH]c(=S)n2/N=C/c2ccc(C(=O)OC)cc2)c1` was 20.2%.
The value for `O=C1C=C(c2ccc(Cl)cc2)C(=O)N1Nc1ccccc1` was 64.8% (active); that for `CN(C)CCn1c2c(c(SCC(=O)NCc3ccccc3)nc1=O)CCC2` was 11.3%.
On to `CCNC(=O)C1(C)CCCN(C(=O)c2ccc3ccccc3n2)C1` (configuration not stated), for which the inhibition is 3.52%.
For `Cc1sc2ccccc2c1CNC[C@H]1O[C@@H](n2ccc(=O)[nH]c2=O)[C@H](O)[C@@H]1O` the value was 11.7%; for `COC(=O)c1c(NC(=O)C2CC(C)=C(C)CC2C(=O)O)sc2c1CCCCC2` (configuration not stated), 16%; for `CC(=O)Nc1c(-c2ccc(C)cc2)nc2ccc(Cl)cn12`, 4.44%.
For `Cc1ccc(NC(=O)COC(=O)CN2CCCCCC2=O)c(C)c1` the value was 11.4%.
The value for `O=S1(=O)CC(N2CCN(Cc3ccccc3F)CC2)CN1Cc1cn(Cc2cccc(C(F)(F)F)c2)nn1` (configuration not stated) was 1.15%.
`O=S(=O)(N/N=C\c1cccn1-c1ccccc1)c1ccc2ccccc2c1`: the inhibition was 9.64%.
On to `O=C(Nc1ccccc1)c1nnsc1S(=O)(=O)c1ccc(Cl)cc1`, for which the inhibition was 55.9% (active).
The value for `COc1ccccc1CNC(=O)COc1ccc(C)nc1[N+](=O)[O-]` was -1.54%; that for `COc1ccc(NC(=O)CCCN2C(=O)C(c3ccccc3)Oc3cccnc32)cc1` (configuration not stated) was 0.775%; that for `O=C(OCN1C(=O)c2ccccc2C1=O)/C(=C\c1ccco1)NC(=O)c1ccccc1` was 1.64%.
For `CC(=O)Nc1ccc(/C(C)=N/NC(=O)CN(c2ccccc2Br)S(C)(=O)=O)cc1` the value was 1.74%; for `C=CCn1c(C)cc(C2=NNC(=NCC)SC2)c1C`, 92.7% (active); for `Cc1ccc(N2CC(C(=O)N3CCC4(CC3)CC(=O)c3ccccc3O4)CC2=O)cc1C` (configuration not stated), 2.59%.
The value for `O=S(=O)(NCc1ccccn1)c1ccc(Br)s1` was -3.82%.
As for `COc1ccc(-c2cc(C(F)(F)F)nc(S(C)(=O)=O)n2)cc1OC`, the inhibition was 94.1% (active).
The value for `C[C@@H]1NC(=O)c2cc([N+](=O)[O-])cc(F)c2NCCC[C@@H](C(N)=O)NC(=O)[C@H](CC(N)=O)NC1=O` was 9.38%; that for `O=C(CSc1nc2cccc(F)c2c(=O)n1-c1ccccc1)Nc1ccc2c(c1)CCC2` was -5.39%.
The value for `CCCN(CC(=O)Nc1ccccc1OC)C(=O)CCC(=O)c1ccc(F)cc1` was -7.63%; that for `Cc1nc(C(=O)N2CCCC(C(=O)c3ccc(Cl)cc3)C2)cs1` (configuration not stated) was 3.92%; that for `Cc1ccc(-c2nc3ccc(Br)cn3c2Cc2ccccc2C(F)(F)F)cc1` was -290%.
The value for `CN1c2ccc(C=O)c3c(C=O)ccc(c23)N(C)C1(C)C` was 25.6%; that for `Cc1cccc(NC(=O)c2nc(S(=O)(=O)Cc3ccccc3)ncc2Cl)c1` was 86.7% (active).
`C/C(=C\C(=O)c1ccccc1)Nc1cccc(O)c1`: the inhibition was -359%.
For `Nc1cccc(OCCCCCOc2cccc(N)c2)c1` the value was -55.8%; for `O=C(Nc1ccccc1Cl)/C(Cl)=C(\Cl)S(=O)c1ccccc1` (configuration not stated), 95.4% (active); for `CCOC(=O)c1c(C)oc(C)c(C(=O)OCC)c1=O`, 0.843%.
The value for `Cc1ccc(-c2cc(C(=O)N/N=C/C=C/c3ccccc3)n[nH]2)o1` was -1.73%; that for `COC(=O)c1ccc(COC(=O)c2cnccn2)cc1` was 9.27%.
For `Cn1c(=O)c2ccccc2n(CC(=O)Nc2ccc3c(c2)OCCO3)c1=O` the value was 0.929%; for `COc1ccc(/C=C2/SC(=O)N(CCCCCC(=O)Nc3ccccc3C(=O)O)C2=S)cc1`, 84.2% (active).
Regarding `O=C(Nc1ccc2c(c1)OCO2)C1CC(c2c(F)cccc2Cl)=NO1` (configuration not stated), the inhibition was -228%.
The value for `COc1ccc(OC)c(NC(=O)C2CCCN2S(=O)(=O)c2cccc3nsnc23)c1` (configuration not stated) was 16.7%.
`Cc1ccc(CNC(=O)COc2ccc(S(=O)(=O)NC(C)C)cc2)cc1`: the inhibition is -0.52%.
The value for `CCc1ccc(CNC(=O)C2CCN(c3nnc(C)c4c(C)n(-c5ccc(C)cc5)nc34)CC2)cc1` was 54.1% (active); that for `Cc1ccc(Cc2cncc(O)c2)cc1S(=O)(=O)O` was 9.79%; that for `COC(=O)c1sccc1NC(=O)CSc1ccccc1NS(=O)(=O)c1cc(Cl)ccc1Cl` was 7.65%.
